Hits are enriched below; roughly 6.7% of the tested compounds scored in any of these assays.
PINK1 modulator – PINK1 expression modulation | AID 624263 | Potency, µM (titrated, usually from 76.6 µM), for the others: at the top dose activation (PINK1 increase), actives largely listed as activators | PINK1 immunofluorescence, high-content cytometry, 24 h | 410,000 tested, 0.2% active; active means well fitted activation curve with a large enough effect; inconclusive means small, poorly fitted or top-dose-only effect; cell line not stated here; further: % of control where 0% means no effect; nearly all actives have a fitted effect of over 65% in size
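Compound titrations (5 concentrations, 24 h) on a stable cell line; DMSO and CCCP controls. Endpoint: fixed-cell PINK1 immunofluorescence with mitochondrial, cell and nuclear markers, scanned by microplate cytometer.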
MCF10A rereplic – inducers of DNA re-replication in MCF 10A breast cells; MCF 10A DNA re-replication, Hoechst nuclear intensity, 48 h; Potency, µM (series often up to 46.1 µM), for inactives: top-dose activity, positive = re-replication, most hits filed as activators; 350,000 tested, 2.9% active; AID 624296; further: % of control where 0% means no effect; nearly all actives have a fitted effect of over 50% in size
SW480 rerep – inducers of DNA re-replication in SW480 colon cancer cells; SW480 DNA re-replication, Hoechst DNA content imaging, 48 h; Potency, µM (highest dose often 46.1 µM), without a hit: top-dose re-replication activation, actives largely listed as activators; 340,000 tested, 1.8% active; further: % of control where 0% means no effect; nearly all actives have a fitted effect of over 55% in size
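DNA re-replication was detected as more nuclei of elevated Hoechst intensity after 48 hr exposure to compound (23 nL pinned per well of 250 cells).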
KB-3-1 cytotox – KB-3-1 parental cell cytotoxicity. Potency, µM (titrated, usually from 46.1 µM), usual class: cytotoxic. AID 1347075. 400,000 tested, 1.4% active. KB-3-1 viability, CellTiter-Glo ATP luminescence, 72 h; further: on the % scale 0 is the no-effect control and ±100 the full control effect; nearly all actives have a fitted effect of over 60% in size
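Using CellTiter-Glo luminescence, growth of non-resistant KB-3-1 adenocarcinoma cells is assessed 72 h after pin-tool compound addition at 37 °C. Normalized responses across the concentration series yield fitted curves.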
KB-V1 cytotox – KB-V1 MDR subline cytotoxicity. KB-V1 MDR cells viability, CellTiter-Glo, 72 h. Potency, µM (titrated, usually from 46.1 µM), usual class: cytotoxic. 400,000 tested, 3.4% active; further: on the % scale 0 is the no-effect control and ±100 the full control effect; nearly all actives have a fitted effect of over 60% in size
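Readout: CellTiter-Glo luminescence, 10 min after addition. Cells: KB-V1 MDR subline, 72 h at 37 degrees C with compound. Analysis: corrected, normalized data fitted to concentration-effect curves.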
Active calls of the source: *; i = inactive; ? = inconclusive; . = not tested or not shown; [ ] = remark or other dose. Unless noted, the call rests on the fitted dose curve; in most records, active means well fitted curve in the direction sought with a large enough effect; inconclusive means small, poorly fitted or top-dose-only effect, or another doubt; inactive means no such curve, though single readings can be large; an effect the other way counts as inactive or inconclusive. Potency means the concentration at half of the fitted maximal effect.

SMILES	PINK1 modulator	MCF10A rereplic	SW480 rerep	KB-3-1 cytotox	KB-V1 cytotox
CC1(C)CC2CC(C)(CN2S(=O)(=O)c2ccc(C(=O)Nc3ccc(Cl)c(S(=O)(=O)N4CCOCC4)c3)cc2)C1 (configuration not stated)	0.2%	-1.5%	15.3%	2.91µM*	2.91µM*
CC(Sc1nnc(-c2ccncc2)n1C)C(=O)NCC(=O)Nc1ccc(F)c(F)c1F (configuration not stated)	1.5%	.	.	i	i
COc1ccc(/C=C/C(=O)N2CCN(c3ccccn3)CC2)cc1OC	-0.4%	0.1%	3.3%	i	i
Cc1ccc(SCc2ccc(C(=O)Nc3ccccc3C(=O)NC(C)C)cc2)cc1	1.7%	2.8%	-1.7%	i	i
Cc1ccc(-c2nnc(NC(=O)c3ccc([N+](=O)[O-])o3)o2)c(C)c1	-7.5%	?	11.3%	?	?
O=C(c1ccc(-c2ccccc2)cc1)N1CCN(c2ccc3c(c2)C2CC3CCN2C(=O)OCc2ccccc2)CC1 (configuration not stated)	-1.1%	.	.	i	i
COc1ccc(Cl)cc1C(=O)NCc1nc(-c2cccc(C)c2)no1	6.8%	.	.	i	i
O=C(CSc1n[nH]c(=O)n1C1CC1)Nc1cc(Cl)ccc1Oc1ccccc1	-1.7%	?	-8.3%	i	16.4µM*
Cc1cc(NC(=O)c2cc(-c3ccncc3)nc3ccccc23)ccc1Br	-1.1%	?	10.4%	?	8.2µM*
Cc1cccc(NC(=O)CN2c3ccccc3S(=O)(=O)c3ccccc32)c1C	0.0%	.	.	i	i
CCOC(=O)c1sc(N/N=C/c2ccccc2)nc1C	2.7%	?	?	i	i
O=C(NCCN1C(=O)S/C(=C/c2cccnc2)C1=O)c1ccc(S(=O)(=O)N2CCCC2)cc1	-0.3%	-2.2%	-4.9%	i	i
CCOC(=O)C1=C(C)NC(C)=C(C(=O)OCC)C1c1cccs1	?	-2.5%	-2.1%	i	?
Cc1ccc(-c2nnc(NC(=O)CCS(=O)(=O)c3ccc(F)cc3)o2)c(C)c1	0.2%	8.2µM*	1.2%	i	i
CCCCOc1ccccc1C1CC(=O)Nc2cc(OC)c(OC)cc21 (configuration not stated)	2.3%	.	.	i	i
C[C@@H]1CCCCO[C@@H](CN(C)C(=O)c2ccncc2)[C@@H](C)CN([C@H](C)CO)C(=O)c2cc(NC(=O)Cc3ccccc3)ccc2O1	0.0%	.	.	i	i
CCOC(=O)C1=C(COC(=O)c2cc(S(=O)(=O)N(C)C)ccc2C)NC(=O)NC1C (configuration not stated)	-2.4%	0.5%	-1.7%	i	23.1µM*
CCN(CCNC(=O)c1ccc(CSc2nc3ccncc3[nH]2)cc1)c1ccccc1	-0.4%	?	-6.8%	i	i
O=C(Nc1nc(-c2ccc(Cl)s2)cs1)c1ccncc1	-3.9%[38.3 µM]	2.4%	-2.7%	?	6.51µM*
CC(NCCC(c1ccccc1)c1ccccc1)c1ccccc1 (configuration not stated)	?	?	7.31µM*	i	?
CCC(C)c1ccccc1NC(=O)c1cccc(-n2cnnn2)c1 (configuration not stated)	5.2%	2.7%	-0.8%	i	i
O=C1c2cccc3c([N+](=O)[O-])ccc(c23)C(=O)N1c1ccccn1	-1.5%	4.11µM*	11.6µM*	i	?
C/C(=N/Nc1ccc(C(=O)O)cc1)c1ccc2c(c1)Nc1ccccc1S2	-0.1%	16.4µM*	18.4µM*	i	i
CC(C)(C)C1CCc2onc(C(=O)Nc3cnn(Cc4ccc(F)cc4)c3)c2C1 (configuration not stated)	21.3%[38.3 µM]	?	?	i	2.59µM*
c1ccc(-c2cc3c(N4CCN(c5ncccn5)CC4)ncnc3s2)cc1	0.3%	?	-44.8%	i	?
O=CNCc1nc2ccccc2n1CCc1ccccc1	-2.2%	?	2.91µM*	i	?
CC1=C(C(=O)OCCCCCl)C(c2cc3c(cc2Br)OCO3)NC(=O)N1 (configuration not stated)	-1.0%	0.3%	-4.6%	i	i
COc1cc(/C=C/C(=O)c2ccc(F)cc2)cc(OC)c1OC	-1.2%	?	18.4µM*	i	?
CCC(C)NC(=O)c1cc(-c2cccs2)nc2ccccc12 (configuration not stated)	12.7%	15.7%	-4.5%	i	i
CC(Oc1ccc(F)cc1)C(=O)Nc1nc(-c2ccccn2)cs1 (configuration not stated)	6.6%	3.26µM*	-12.8%	?	i

Bioassay records from PubChem BioAssay.
